# This is part of a sample that, as a whole, favours compounds with a hit. Of some 83,000 tested, about 20% had one in any assay.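 A percent growth of 40 corresponds to 60% growth inhibition; 0 means no net growth; -100 means all cells died. Active threshold: below 10.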 A number with no mark means an inactive call. Calls of active or inactive are those of the source.
# How the values were obtained:
# Experiment in all cases: NCI-60 one-dose screen, 48 h (100 = growth as untreated, 0 = no growth, -100 = all killed)
# [1] = system: DU-145 prostate; conditions: 10 µM unless noted
# [2] = system: K-562 leukemia; conditions: 10 µM unless noted
# [3] = system: MALME-3M melanoma; conditions: 10 µM unless noted
# [4] = system: MDA-MB-231 breast; conditions: 10 µM unless noted
# [5] = system: RXF 393 renal; conditions: 10 µM unless noted
# [6] = system: SF-268 CNS; conditions: 10 µM unless noted
# [7] = system: SF-295 CNS; conditions: 10 µM unless noted
# [8] = system: SF-539 CNS; conditions: 10 µM unless noted
# [9] = system: UACC-257 melanoma; conditions: 10 µM
# [10] = system: M14 melanoma; conditions: 10 µM unless noted
# [11] = system: HCT-15 colon; conditions: 10 µM unless noted
# [12] = system: HT29 colon; conditions: 10 µM unless noted
# [13] = system: SNB-19 CNS; conditions: 10 µM unless noted
# [14] = system: U251 CNS; conditions: 10 µM unless noted
# [15] = system: PC-3 prostate; conditions: 10 µM unless noted
# [16] = system: SK-MEL-5 melanoma; conditions: 10 µM unless noted
# [17] = system: UACC-62 melanoma; conditions: 10 µM unless noted
# [18] = system: LOX IMVI melanoma; conditions: 10 µM unless noted
# [19] = system: SK-MEL-28 melanoma; conditions: 10 µM unless noted
Structure (SMILES),growth [1],growth [2],growth [3],growth [4],growth [5],growth [6],growth [7],growth [8],growth [9],growth [10],growth [11],growth [12],growth [13] [%],growth [14],growth [15],growth [16],growth [17],growth [18],growth [19]
O=C(CSc1ccc(-c2nc3ccccc3[nH]2)cn1)N1CCN(c2ccccc2F)CC1,90.7%,41.9%,90.8%,100%,90.7%,87.7%,61.4%,92.1%,56.2%,59.8%,72.4%,94.1%,89.8,90.5%,57.7%,-32.7% (active),52.4%,85.3%,87.8%
O=[N+]([O-])c1ccc(-c2nnc(SCc3ccc(O)c4ncccc34)n2-c2ccccc2)cc1,29%,21.2%,19.6%,24.8%,16.3%,23.6%,5.71% (active),11.7%,42.5%,24.2%,19.2%,65.8%,14.4,14%,21%,1.12% (active),,-19.9% (active),43.4%
Nc1ccc(-c2nnc(SCc3ccc(O)c4ncccc34)n2-c2ccccc2)cc1,24.1%,15.9%,5.24% (active),17%,13.5%,23.3%,0.907% (active),10.5%,3.16% (active),14.9%,11.3%,23.8%,12.4,8.88% (active),14.1%,-54.6% (active),11.9%,14%,34%
Cc1ccc(Nc2ncnc3c2c(C)nn3-c2ccc([N+](=O)[O-])cc2)cc1,89.4%,69.1%,84.7%,80.8%,60.8%,79.1%,69.7%,74.4%,93.3%,80.6%,82.5%,80.3%,88.8,60.1%,78.4%,92.9%,92.2%,,97.5%
O=C(Nc1ccc(Cl)cc1)Nc1nc2ccc([N+](=O)[O-])cc2s1,14%,1.43% (active),-21.3% (active),-17.5% (active),-37.2% (active),7.98% (active),-57.9% (active),-22.3% (active),-32.6% (active),-20.4% (active),-42.7% (active),1.88% (active),11.5,-11% (active),-7.8% (active),-83.7% (active),-30.2% (active),,-12.3% (active)
N/C(=N\c1nc2c(Cl)cccc2s1)C(Cl)(Cl)Cl,3.92% (active),91.3%,104%,76.1%,55.2%,81%,20.1%,71.1%,90.7%,97.7%,81.3%,46.8%,72.7,57.3%,,96.1%,75.4%,62.4%,83.3%
O=C(CCCCCCN1CC(=O)N2[C@@H](c3cc(F)cc(F)c3)c3[nH]c4ccccc4c3C[C@H]2C1=O)NO,65.7%,32.2%,30.7%,62%,33.6%,79.8%,60%,60.5%,44.1%,51.9%,96.7%,47.8%,65.9,57.3%,,47.2%,21.4%,19.6%,52.7%
CN(C)C(=O)c1ccccc1-n1cnc2ccccc2c1=O,105%,108%,103%,100%,107%,94.6%,103%,95.5%,98.5%,101%,97.5%,103%,95.2,99.3%,97.2%,101%,96.9%,,103%

# Reference: PubChem BioAssay (NCI)
